Measurements from PubChem BioAssay AID1159580 (chemical genetic matrix, 2015).
Out of some 5,500 compounds screened, about 2,000 (36%) were called active. About 18% were inconclusive and are not listed. Rule as the data show it: active = normalized growth mostly below about 0.91 (no sharp cut-off); inconclusive = no clear call, values can overlap the other calls; inactive = mostly above about 0.92. This is one part of the list.

Assay: chemical genetic growth profiling, strain panel (AID 1159580);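 also: tested at 20 µM; growth read once vehicle control cultures reached saturation at 30 °C; 1 = growth at the plate median or of vehicle wells; lower values mean less growth of the strain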
Conditions: growth OD

Measured: normalized growth

O=C(O)COc1cc(Cl)c(Cl)cc1Cl
inactive: S. cerevisiae deletion strains, locus YJR075W, strain HOC1, stronger effect = lower value 1.01 | S. cerevisiae deletion strains, locus YKL009W, strain mrt4, stronger effect = lower value 1.05 | S. cerevisiae deletion strains, locus YKL068W, stronger effect = lower value 1.01 | S. cerevisiae deletion strains, locus YKL085W, strain MDH1 (second series), stronger effect = lower value 1.01 | S. cerevisiae deletion strains, locus YKL085W, strain MDH1, stronger effect = lower value 1.01 | S. cerevisiae deletion strains, locus YKL160W, strain elf1, stronger effect = lower value 1 | S. cerevisiae deletion strains, locus YKL190W, strain CNB1, stronger effect = lower value 0.995 | S. cerevisiae deletion strains, locus YKR001C, strain vps1, stronger effect = lower value 1.04 | S. cerevisiae deletion strains, locus YKR026C, strain gcn3, stronger effect = lower value 1 | S. cerevisiae deletion strains, locus YKR091W, strain srl3, stronger effect = lower value 1 | S. cerevisiae deletion strains, locus YLL001W, strain dnm1, stronger effect = lower value 1.01 | S. cerevisiae deletion strains, locus YLL026W, stronger effect = lower value 0.998 | S. cerevisiae deletion strains, locus YLL041C, strain sdh2, stronger effect = lower value 1 | S. cerevisiae deletion strains, locus YLR027C, strain aat2, stronger effect = lower value 1 | S. cerevisiae deletion strains, locus YLR039C, strain RIC1, stronger effect = lower value 1.06 | S. cerevisiae deletion strains, locus YLR058C, strain SHM2, stronger effect = lower value 1.01 | S. cerevisiae deletion strains, locus YLR102C, strain apc9, stronger effect = lower value 1.02 | S. cerevisiae deletion strains, locus YLR113W, strain HOG1, stronger effect = lower value 0.963 | S. cerevisiae deletion strains, locus YLR221C, strain rsa3, stronger effect = lower value 1 | S. cerevisiae deletion strains, locus YLR258W, strain gsy2, stronger effect = lower value 1.01 | S. cerevisiae deletion strains, locus YLR262C, strain YPT6 (second series), stronger effect = lower value 1.01 | S. cerevisiae deletion strains, locus YLR262C, strain YPT6, stronger effect = lower value 1.07 | S. cerevisiae deletion strains, locus YLR268W, strain sec22, stronger effect = lower value 1.02 | S. cerevisiae deletion strains, locus YLR320W, strain mms22, stronger effect = lower value 0.994 | S. cerevisiae deletion strains, locus YLR330W, strain CHS5, stronger effect = lower value 1.01 | S. cerevisiae deletion strains, locus YLR342W, strain FKS1 (second series), stronger effect = lower value 1.02 | S. cerevisiae deletion strains, locus YLR342W, strain FKS1, stronger effect = lower value 0.999 | S. cerevisiae deletion strains, locus YLR357W, strain rsc2, stronger effect = lower value 0.964 | S. cerevisiae deletion strains, locus YLR370C, strain arc18, stronger effect = lower value 1 | S. cerevisiae deletion strains, locus YLR371W, strain rom2, stronger effect = lower value 1.02 | S. cerevisiae deletion strains, locus YLR384C, strain iki3, stronger effect = lower value 1 | S. cerevisiae deletion strains, locus YLR418C, strain cdc73, stronger effect = lower value 1.04 | S. cerevisiae deletion strains, locus YML016C, strain PPZ1, stronger effect = lower value 1.01 | S. cerevisiae deletion strains, locus YML032C, strain rad52, stronger effect = lower value 1.02 | S. cerevisiae deletion strains, locus YML120C, strain ndi1, stronger effect = lower value 0.999 | S. cerevisiae deletion strains, locus YML124C, strain tub3, stronger effect = lower value 1.02 | S. cerevisiae deletion strains, locus YMR058W, strain fet3, stronger effect = lower value 1 | S. cerevisiae deletion strains, locus YMR078C, strain ctf18, stronger effect = lower value 1.03 | S. cerevisiae deletion strains, locus YMR125W, strain sto1, stronger effect = lower value 0.994 | S. cerevisiae deletion strains, locus YMR129W, stronger effect = lower value 1.01 | S. cerevisiae deletion strains, locus YMR205C, strain PFK2, stronger effect = lower value 0.992 | S. cerevisiae deletion strains, locus YMR223W, strain ubp8, stronger effect = lower value 1.02 | S. cerevisiae deletion strains, locus YMR231W, strain pep5, stronger effect = lower value 1.01 | S. cerevisiae deletion strains, locus YMR263W, strain SAP30, stronger effect = lower value 1.01 | S. cerevisiae deletion strains, locus YMR307W, strain GAS1, stronger effect = lower value 1.02 | S. cerevisiae deletion strains, locus YNL067W, strain RPL9B, stronger effect = lower value 1.01 | S. cerevisiae deletion strains, locus YNL071W, strain lat1, stronger effect = lower value 0.994 | S. cerevisiae deletion strains, locus YNL128W, strain TEP1, stronger effect = lower value 1.02 | S. cerevisiae deletion strains, locus YNL153C, strain GIM3, stronger effect = lower value 1 | S. cerevisiae deletion strains, locus YNL183C, strain NPR1, stronger effect = lower value 0.953 | S. cerevisiae deletion strains, locus YNL209W, strain ssb2, stronger effect = lower value 1 | S. cerevisiae deletion strains, locus YNL233W, strain BNI4, stronger effect = lower value 1.01 | S. cerevisiae deletion strains, locus YNL248C, strain rpa49, stronger effect = lower value 0.992 | S. cerevisiae deletion strains, locus YNL250W, strain rad50, stronger effect = lower value 1.03 | S. cerevisiae deletion strains, locus YNL271C, strain bni1, stronger effect = lower value 1.02 | S. cerevisiae deletion strains, locus YNL298W, strain CLA4, stronger effect = lower value 1.03 | S. cerevisiae deletion strains, locus YNL307C, strain MCK1, stronger effect = lower value 1.03 | S. cerevisiae deletion strains, locus YNL322C, strain KRE1 (second series), stronger effect = lower value 0.992 | S. cerevisiae deletion strains, locus YNL322C, strain KRE1, stronger effect = lower value 1.01 | S. cerevisiae deletion strains, locus YNR049C, strain mso1, stronger effect = lower value 0.988 | S. cerevisiae deletion strains, locus YNR052C, strain pop2, stronger effect = lower value 1.01 | S. cerevisiae deletion strains, locus YOL006C, strain TOP1, stronger effect = lower value 1.06 | S. cerevisiae deletion strains, locus YOL012C, strain htz1 1.75 | S. cerevisiae deletion strains, locus YOL147C, strain pex11, stronger effect = lower value 1.02 | S. cerevisiae deletion strains, locus YOR001W, strain rrp6, stronger effect = lower value 1 | S. cerevisiae deletion strains, locus YOR061W, strain CKA2, stronger effect = lower value 1.01 | S. cerevisiae deletion strains, locus YOR069W, strain VPS5, stronger effect = lower value 1.01 | S. cerevisiae deletion strains, locus YOR070C, strain gyp1, stronger effect = lower value 0.991 | S. cerevisiae deletion strains, locus YOR080W, strain dia2, stronger effect = lower value 0.988 | S. cerevisiae deletion strains, locus YOR083W, strain WHI5, stronger effect = lower value 1.01 | S. cerevisiae deletion strains, locus YOR106W, strain vam3, stronger effect = lower value 1.02 | S. cerevisiae deletion strains, locus YOR136W, strain idh2, stronger effect = lower value 1.02 | S. cerevisiae deletion strains, locus YOR144C, strain elg1, stronger effect = lower value 1.03 | S. cerevisiae deletion strains, locus YOR184W, strain ser1, stronger effect = lower value 1.03 | S. cerevisiae deletion strains, locus YOR231W, strain MKK1, stronger effect = lower value 1.01 | S. cerevisiae deletion strains, locus YOR265W, strain rbl2, stronger effect = lower value 0.998 | S. cerevisiae deletion strains, locus YOR270C, strain vph1, stronger effect = lower value 1.02 | S. cerevisiae deletion strains, locus YOR290C, strain snf2, stronger effect = lower value 1.02 | S. cerevisiae deletion strains, locus YOR316C, strain cot1, stronger effect = lower value 1.01 | S. cerevisiae deletion strains, locus YPL051W, strain arl3, stronger effect = lower value 0.999 | S. cerevisiae deletion strains, locus YPL055C, strain LGE1, stronger effect = lower value 1.03 | S. cerevisiae deletion strains, locus YPL078C, strain atp4, stronger effect = lower value 1 | S. cerevisiae deletion strains, locus YPL106C, strain sse1, stronger effect = lower value 0.973 | S. cerevisiae deletion strains, locus YPL240C, strain hsp82, stronger effect = lower value 1 | S. cerevisiae deletion strains, locus YPL241C, strain CIN2, stronger effect = lower value 1.01 | S. cerevisiae deletion strains, locus YPL256C, strain CLN2, stronger effect = lower value 1.04 | S. cerevisiae deletion strains, locus YPR119W, strain clb2, stronger effect = lower value 1.02 | S. cerevisiae deletion strains, locus YPR141C, strain kar3, stronger effect = lower value 1.03 | S. cerevisiae deletion strains, locus YPR163C, strain tif3, stronger effect = lower value 1.02 | S. cerevisiae deletion strains, locus YPR167C, strain met16, stronger effect = lower value 1.02 | S. cerevisiae deletion strains, strain wtn01, stronger effect = lower value 1.02 | S. cerevisiae strains, strain wild type, stronger effect = lower value 1.01
